The source of these data is PubChem BioAssay.

Structures are written as SMILES. Active and inactive are the calls of the source.

Experiment [1] in a line: optical density shifts of acrAB sulA E. coli – strain DRC41, OD650, 48 h, E. coli filamentation inducer project, primary screen (AID 1152).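 Note: E. coli MC1000 strain DRC41 lacking acrAB efflux pump and sulA.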 To be noted: higher = more signal, called active from +8 up or from −8 down.
Experiment [2] is described as follows: probe aLefty1 binding on compound microarray – biochemical, small-molecule microarray, 635/667 nm fluorescence, primary screen (AID 1153).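 Note: score merges spot fluorescence with signal-to-noise ratio from the scanned slide images.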 To be noted: higher = more signal.
Experiment [3] can be described thus: plasmodial surface anion channel blockers, osmotic lysis – cell-based, P. falciparum Indochina, OD700, 1 h, primary screen (AID 1154). To be noted: P. falciparum Indochina infected RBC osmotic lysis, higher = more signal, called active from +8 up or from −8 down.
Experiment [4] is described as follows: plasmodial surface anion channel blockers, osmotic lysis – cell-based, P. falciparum Indochina, OD700, 2 h, primary screen (AID 1155).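 Note: lysis reports solute entry through the parasite surface anion channel PSAC.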 To be noted: P. falciparum Indochina infected erythrocytes, higher = more signal, called active from +8 up or from −8 down.
Experiment [5] can be described thus: changes in parasitized red cell lysis, either direction – P. falciparum Indochina, OD700, 3 h, PSAC antagonist project, primary screen (AID 1156). To be noted: P. falciparum-infected erythrocytes, osmotic lysis, higher = more signal, called active from +8 up or from −8 down.
The nature of experiment [6]: plasmodial surface anion channel blockers, osmotic lysis – cell-based, P. falciparum Indochina, OD700, 18 h, primary screen (AID 1157). To be noted: P. falciparum Indochina infected erythrocytes, osmotic lysis OD700, 18 h; higher = more signal, called active from +8 up or from −8 down.
A short description of experiment [7]: S6 kinase pathway phospho-S6 level changes – cell-based, A549, cytoblot, luminescence, serum-stimulated, primary screen (AID 1158).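 Note: serum-stimulated A549 lung adenocarcinoma cells; signal is phosphorylated S6 detected by cytoblot immunostaining with HRP secondary.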 To be noted: 5 h, higher = more signal.
Experiment [8] has as its target NADPH oxidase 2 (Homo sapiens) (UniProt P04839). Put plainly: compounds shifting NOX2 Amplex Red fluorescence – cell-based, HEK293-NOX2, PMA-stimulated, NOX inhibitor project, primary screen (AID 1159). Note: test concentration not given here. To be noted: 45 min, higher = more signal, called active from +8 up or from −8 down.
Experiment [9] concerns the target NADPH oxidase 4 (Homo sapiens) (UniProt Q9NPH5). In words: compounds shifting NOX4 Amplex Red fluorescence – cell-based, HEK293-NOX4, tetracycline-induced, NOX inhibitor project, primary screen (AID 1160). To be noted: HEK293-NOX4, Amplex Red H2O2 fluorescence, 45 min; higher = more signal, called active from +8 up or from −8 down.
Experiment [10] deals with NADPH oxidase 5 (Homo sapiens) (UniProt Q96PH1). Put plainly: compounds shifting NOX5 Amplex Red fluorescence – cell-based, HEK293-NOX5, NOX inhibitor project, primary screen (AID 1161). To be noted: HEK293-NOX5, ionomycin, 45 min, higher = more signal.
Chain of NADPH oxidase 5 (Homo sapiens) (Q96PH1 whole entry, looked up): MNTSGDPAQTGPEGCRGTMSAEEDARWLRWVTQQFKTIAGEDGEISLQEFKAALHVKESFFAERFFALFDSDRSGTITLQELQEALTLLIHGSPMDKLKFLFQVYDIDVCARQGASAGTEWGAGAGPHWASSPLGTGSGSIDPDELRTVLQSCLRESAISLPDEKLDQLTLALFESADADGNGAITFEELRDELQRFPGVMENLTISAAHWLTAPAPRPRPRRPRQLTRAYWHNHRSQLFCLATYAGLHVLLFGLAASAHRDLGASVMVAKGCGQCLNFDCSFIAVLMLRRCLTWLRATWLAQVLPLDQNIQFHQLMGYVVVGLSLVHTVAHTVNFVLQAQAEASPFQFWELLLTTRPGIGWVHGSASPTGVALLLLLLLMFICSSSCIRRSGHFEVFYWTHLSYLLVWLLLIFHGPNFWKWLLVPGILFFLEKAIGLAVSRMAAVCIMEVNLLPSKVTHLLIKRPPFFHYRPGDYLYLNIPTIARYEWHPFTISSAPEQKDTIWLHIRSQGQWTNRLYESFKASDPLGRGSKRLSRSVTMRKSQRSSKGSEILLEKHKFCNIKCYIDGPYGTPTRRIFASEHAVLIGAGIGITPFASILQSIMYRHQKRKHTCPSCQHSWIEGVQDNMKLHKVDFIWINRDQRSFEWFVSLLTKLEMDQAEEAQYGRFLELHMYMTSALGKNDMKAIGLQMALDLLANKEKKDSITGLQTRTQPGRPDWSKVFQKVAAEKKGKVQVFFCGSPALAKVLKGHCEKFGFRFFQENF
Experiment [11] can be described thus: compound effects on lung adenocarcinoma cell viability – A549, calcein-AM fluorescence, 48 h, basal, profiling panel (AID 1162). Note: test concentration not given here. To be noted: higher = more signal.
A short description of experiment [12]: compound effects on differentiated 3T3-L1 adipocyte viability – cell-based, 3T3-L1 adipocytes, calcein-AM fluorescence, 48 h, basal, profiling panel (AID 1163). Note: test concentration not given here. To be noted: 3T3-L1 adipocytes viability, higher = more signal.
The nature of experiment [13]: compound effects on hepatocellular carcinoma cell viability – HepG2, calcein-AM fluorescence, 48 h, basal, profiling panel (AID 1164). Note: test concentration not given here. To be noted: higher = more signal.
The nature of experiment [14]: compound effects on multiple myeloma cell viability – MM1S, calcein-AM fluorescence, 48 h, basal, profiling panel (AID 1165).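 Note: viability of MM1S multiple myeloma cells under basal unstimulated conditions; test concentration not given here.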 To be noted: higher = more signal.
Experiment [15] is described as follows: calcein-AM signal in unstimulated myeloma cells – cell-based, calcein-AM fluorescence, 48 h, PK04 Diversity Set, profiling panel (AID 1166).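 Note: cells grown under basal conditions without added stimulus; test concentration not given here.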 To be noted: RPMI8226 myeloma viability, higher = more signal.
Experiment [16] is described as follows: JC-1 mitochondrial signal, unstimulated HepG2 cells – cell-based, JC-1 fluorescence, 24 h, 100 nL compound, profiling panel (AID 1167). Note: test concentration not given here. To be noted: HepG2 mitochondrial potential, higher = more signal.
Experiment [17] is described as follows: JC-1 mitochondrial signal, unstimulated adipocytes – cell-based, JC-1 fluorescence, 3T3-L1 adipocytes, 24 h, 100 nL compound, profiling panel (AID 1168). Note: test concentration not given here. To be noted: JC-1 mitochondrial fluorescence, higher = more signal, called active from +8 up or from −8 down.
Experiment [18] in a line: JC-1 mitochondrial signal, unstimulated myeloma cells – cell-based, JC-1 fluorescence, RPMI8226, 24 h, 100 nL compound, profiling panel (AID 1169). Note: test concentration not given here. To be noted: JC-1 mitochondrial potential fluorescence, higher = more signal.
Experiment [19] in a line: JC-1 mitochondrial signal, unstimulated MM1S myeloma – cell-based, JC-1 fluorescence, 24 h, 100 nL compound, profiling panel (AID 1170). Note: test concentration not given here. To be noted: MM1S mitochondrial potential, higher = more signal.
Experiment [20] in a line: resazurin metabolic signal in A549 cells – cell-based, resazurin fluorescence, 24 h, PK04 Diversity Set, profiling panel (AID 1171). Note: test concentration not given here. To be noted: A549 viability, higher = more signal, called active from +8 up or from −8 down. Background: The colour change of resazurin is a common sign of viable cells or microbes.

Chain of NADPH oxidase 4 (Homo sapiens) (Q9NPH5 whole entry, looked up): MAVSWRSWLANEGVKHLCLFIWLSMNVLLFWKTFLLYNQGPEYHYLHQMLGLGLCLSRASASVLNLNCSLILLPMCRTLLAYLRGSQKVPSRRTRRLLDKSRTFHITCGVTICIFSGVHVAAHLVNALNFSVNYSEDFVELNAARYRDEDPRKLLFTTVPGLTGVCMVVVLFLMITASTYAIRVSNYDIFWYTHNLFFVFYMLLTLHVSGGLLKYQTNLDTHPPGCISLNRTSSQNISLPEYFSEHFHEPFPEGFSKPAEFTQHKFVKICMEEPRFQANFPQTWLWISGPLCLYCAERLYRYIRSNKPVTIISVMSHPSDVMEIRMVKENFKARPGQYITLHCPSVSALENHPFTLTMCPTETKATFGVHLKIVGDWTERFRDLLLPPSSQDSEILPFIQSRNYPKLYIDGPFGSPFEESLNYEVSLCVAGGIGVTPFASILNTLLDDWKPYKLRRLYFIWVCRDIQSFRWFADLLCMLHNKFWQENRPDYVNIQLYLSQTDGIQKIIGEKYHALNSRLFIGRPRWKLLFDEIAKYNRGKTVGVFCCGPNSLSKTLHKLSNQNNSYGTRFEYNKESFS
Chain of NADPH oxidase 2 (Homo sapiens) (P04839 whole entry, looked up): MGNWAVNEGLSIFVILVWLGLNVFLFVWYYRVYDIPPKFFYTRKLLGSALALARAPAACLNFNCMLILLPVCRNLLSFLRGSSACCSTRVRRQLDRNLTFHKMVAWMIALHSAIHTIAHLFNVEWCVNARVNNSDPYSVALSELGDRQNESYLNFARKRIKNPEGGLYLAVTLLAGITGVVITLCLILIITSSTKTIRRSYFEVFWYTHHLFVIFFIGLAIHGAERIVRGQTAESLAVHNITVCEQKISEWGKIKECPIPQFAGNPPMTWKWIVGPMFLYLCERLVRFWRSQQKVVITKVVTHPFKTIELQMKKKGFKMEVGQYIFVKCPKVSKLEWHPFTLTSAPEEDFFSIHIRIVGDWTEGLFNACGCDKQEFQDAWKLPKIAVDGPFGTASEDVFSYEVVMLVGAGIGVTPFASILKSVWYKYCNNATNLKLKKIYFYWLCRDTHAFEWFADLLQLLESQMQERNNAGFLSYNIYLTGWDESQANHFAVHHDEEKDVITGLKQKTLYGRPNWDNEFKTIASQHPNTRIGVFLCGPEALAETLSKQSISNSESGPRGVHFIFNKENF

`CO[C@H]1COC(=O)CC=C[C@@H](C)[C@H](OC)COC(=O)CCC[C@@H]1C`: the z-score was 0.398 (inactive) in experiment [1]; -0.674 (inactive) in experiment [3]; -1.22 (inactive) in experiment [4]; -0.518 (inactive) in experiment [5]; -2.08 (inactive) in experiment [6]; -0.0645 in [7]. The z-score in [8] was 0.00516 (inactive); in experiment [9], 0.612 (inactive); in experiment [10], 0.863; in experiment [11], -0.71; in experiment [12] it was -0.0523; in experiment [13], 0.0225. Besides, the z-score is 0.0987 in experiment [14]; 0.102 in [15]; -0.639 in experiment [16]; -0.399 (inactive) in experiment [17]; -0.509 in [18]; -0.135 in experiment [19]. In addition, in experiment [20], the z-score is 0.795 (inactive). Besides, the composite z-score in experiment [2] is -0.216.

Regarding `CCOC(=O)NN=C1C[C@@H](O)[C@@H](O)[C@@H]2[C@@H]3C(=O)N([C@@H](C)c4ccccc4)C(=O)[C@@H]3CC[C@H]12`, the z-score in [1] is 0.0575 (inactive); in experiment [3] it was 0.65 (inactive); in [4] it was 0.452 (inactive); in [5], -0.011 (inactive); in [6], 0.378 (inactive); in experiment [7], -0.34. Further, the z-score was 1.35 (inactive) in [8]; 0.67 (inactive) in experiment [9]; -0.657 in experiment [10]; -0.0339 in [11]; -0.584 in experiment [12]; -0.102 in experiment [13]. For the same molecule, the z-score is 0.136 in experiment [14]; -0.177 in experiment [15]; -0.39 in experiment [16]; 0.29 (inactive) in experiment [17]; 0.104 in experiment [18]; -0.476 in [19]. Further, the z-score in [20] was -0.193 (inactive). For the same molecule, in experiment [2], the composite z-score is 0.119.

Consider `CC(=O)OC[C@H]1OC(ON=CC[C@@H]2C=C[C@H](OC(C)=O)[C@@H](COC(C)=O)O2)[C@H](OC(C)=O)[C@@H](OC(C)=O)[C@@H]1OC(C)=O` (stereo not given in full), for which the z-score is -0.0016 (inactive) in [1]; 0.202 (inactive) in experiment [3]; 0.0995 (inactive) in experiment [4]; 0.153 (inactive) in experiment [5]; 0.22 (inactive) in experiment [6]; -0.999 in experiment [7]. In addition, the z-score in experiment [8] is 0.00176 (inactive); in experiment [9], 0.186 (inactive); in [10] it was 0.0378; in experiment [11] it was -0.49; in experiment [12], -0.403; in experiment [13], -1.12. Besides, the z-score in experiment [14] was -0.092; in experiment [15], -0.878; in [16], 0.0783; in experiment [17] it was -2.76 (inactive); in experiment [18] it was -0.796; in [19], 0.23. Also, in [20], the z-score was 0.103 (inactive). In [2], the composite z-score stood at 0.315.

As to `COC(=O)[C@H]1[C@@H](O)[C@@]2(O)c3ccccc3O[C@@]2(c2ccccc2)[C@@H]1c1ccccc1`, the z-score was -0.262 (inactive) in experiment [1]; 0.249 (inactive) in experiment [3]; 0.454 (inactive) in experiment [4]; 0.296 (inactive) in experiment [5]; 0.148 (inactive) in experiment [6]; 0.0192 in experiment [7]. The z-score in experiment [8] was -0.481 (inactive); in experiment [9], 0.526 (inactive); in [10], 0.152; in [11] it was -0.895; in experiment [12] it was -0.535; in experiment [13], -2.85. The z-score in experiment [14] is -2.81; in experiment [15], -3.1; in experiment [16] it was -1.85; in experiment [17], -0.144 (inactive); in [18], -0.231; in experiment [19], -0.341. Also, in experiment [20], the z-score was -0.146 (inactive). Further, the composite z-score in experiment [2] is -0.193.
